Compound activity: PubChem BioAssay, several laboratories
This is a sample that favours compounds with a hit; in the whole collection about 3.9% have one here.
SUMO HTRF inh: SUMOylation inhibition. HTRF SUMOylation assay, SAE1/SAE2 + UBC9, in vitro. inhibition, % at 35 µM. 290,000 tested, 0.36% active. AID 2006; in the data active means inhibition above about 50%, passing the limit was not always enough; inconclusive means no clear call, values can overlap the other calls
NTR1 agonist: activates human neurotensin receptor 1; P30989; NTR1-U2OS beta-arrestin-GFP spot imaging, agonist mode; activation, % at 20 µM; 330,000 tested, 0.17% active;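 active means activation at or above 40% of the spot to cytoplasm intensity ratio, with at least 20 cells analyzed; inconclusive means wells under 20 cells, flagged as cytotoxic or low count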;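 further: 0% = DMSO without peptide and 100% = 100 nM NTR1 peptide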
Target sequence (P30989 whole entry, looked up): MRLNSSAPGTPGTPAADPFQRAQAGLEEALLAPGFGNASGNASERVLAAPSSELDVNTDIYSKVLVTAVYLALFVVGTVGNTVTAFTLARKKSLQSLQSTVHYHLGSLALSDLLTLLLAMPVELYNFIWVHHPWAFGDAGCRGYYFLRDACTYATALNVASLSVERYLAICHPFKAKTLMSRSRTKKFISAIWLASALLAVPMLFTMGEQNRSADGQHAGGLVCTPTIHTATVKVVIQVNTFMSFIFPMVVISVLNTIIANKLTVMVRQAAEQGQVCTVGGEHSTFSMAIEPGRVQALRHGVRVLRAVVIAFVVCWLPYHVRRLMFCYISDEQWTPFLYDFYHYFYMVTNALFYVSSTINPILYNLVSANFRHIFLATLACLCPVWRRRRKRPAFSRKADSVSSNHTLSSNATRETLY
ALR inh: inhibitors of human sulfhydryl oxidase ALR; 290,000 tested, 3.8% active; inhibition, % (concentration not given with the values); purified ALR, DTT oxidation, H2O2 HRP-luminol luminescence; P55789;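 active means mean replicate inhibition above about 79%, with every replicate also reaching it, limit read from the data; inconclusive means only one of the two criteria met; inactive means mean below limit and not every replicate reaching it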
Target sequence (P55789 whole entry, looked up): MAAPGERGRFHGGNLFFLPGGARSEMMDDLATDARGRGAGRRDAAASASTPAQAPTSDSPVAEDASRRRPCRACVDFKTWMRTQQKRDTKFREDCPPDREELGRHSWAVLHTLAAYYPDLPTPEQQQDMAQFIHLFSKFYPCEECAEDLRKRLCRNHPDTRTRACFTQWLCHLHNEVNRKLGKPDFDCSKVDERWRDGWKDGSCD
Cardio protect: protects H9c2 cardiomyocytes from peroxide injury | H2O2 injury protection, ATPLite, 2 h | protection from H2O2 cell death, % at 20 µM | 360,000 tested, 0.63% active;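 active means compounds giving at least 50% protection of heart cells from peroxide-induced death in the single-dose screen, raw or plate-pattern-corrected value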;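 further: 0% = DMSO wells with peroxide and 100% = DMSO wells without peroxide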
* marks the source's active call; other numbers are inactive results; ? = inconclusive; . = not tested or not shown.

SMILES | SUMO HTRF inh | NTR1 agonist | ALR inh | Cardio protect
CCN(CC)CCCn1c2c(c(SCC(=O)Nc3ccc(C)c(F)c3)nc1=O)CCC2 | . | 0 | 97* | 7
OCCCNCc1ccc(N(c2ccccc2)c2ccccc2)cc1 | 8 | 4 | 99* | 10
COCCCn1c(=NC(C)=O)c(C#N)cc2c(=O)n3cccc(C)c3nc21 | 3 | 1 | -13 | 7
O=C(CCCSc1ccccc1)Nc1nc(-c2ccco2)c(-c2ccco2)s1 | 79* | . | 0 | -10
COc1c(/C=N/Nc2ccc(C(=O)O)cc2)c(CCN(C)C(C)=O)cc2c1OCO2 | 15 | -2 | 97* | -5
COc1ccc(NCc2ccc3c(c2)OCO3)cc1Cl | -15 | 0 | 97* | -6
COc1cc(-c2ccccc2)[nH]c(=S)n1 | . | 4 | -3 | 4
CCCCCCn1c(CN2CCN(C)CC2)nc2c1c(=O)n(C)c(=O)n2C | 15 | 1 | -34 | 7
O=C(Nc1nnc(COc2ccc(Cl)cc2)s1)c1ccc([N+](=O)[O-])cc1 | -3 | -1 | -3 | 1
CC[C@]12c3[nH]c4ccccc4c3CCN1C(=O)C(CC(=O)NCCN1CCOCC1)C[C@@H]2C(=O)N1CCN(C(=O)C2CC2)CC1 (stereo not given in full) | . | -1 | 3 | -1
COc1ccc(N(CC(=O)NCc2ccccc2OC)S(=O)(=O)c2ccccc2)cc1 | -8 | 1 | 1 | 8
Clc1ccc(-c2nnc(-c3ccco3)nc2N2CCCCC2)cc1 | 16 | 2 | 55 | -6
Nc1nnc(SCC(=O)N2CCN(c3ccccc3)CC2)s1 | -4 | -1 | 99* | -5
COc1ccc(S(=O)(=O)n2nc(OC(=O)c3cccs3)cc2N)cc1 | 18 | 1 | 75 | 6
Cc1c(N=CC=Nc2c(C)n(C)n(-c3ccccc3)c2=O)c(=O)n(-c2ccccc2)n1C | 5 | . | . | .
C/C(=N/NS(=O)(=O)c1ccc(Cl)cc1)c1ccc2c(c1)OCO2 | . | -1 | 40 | -4
O=C(O)CN1C(=O)/C(=C\c2cccc(OCc3ccccc3)c2)SC1=S | 19 | 0 | 83* | -5
COc1cc(/C=C/C(=O)OCC(=O)NC(=O)NC(C)(C)C)ccc1O | -17 | 1 | 99* | -2
Cc1ccc(SC(CC(=O)c2ccc(C)cc2)C(=O)O)cc1 (stereo not given) | 6 | -1 | 99* | 0
O=c1[nH]c2cccc(F)c2n2cccc12 | -5 | 1 | . | 51*
COc1ccccc1Cn1c(=S)[nH]c2cc(C(=O)NCCN3CCOCC3)ccc2c1=O | 18 | 0 | 52 | -2
Nc1ccc2c(c1)N1CCN=C1S2 | 12 | -2 | 88* | -3
CN(C)c1ccc(C(=O)Nc2nnc(-c3ccc(Cl)cc3)o2)cc1 | -12 | 6 | -2 | 53*
CCn1c(=O)cc(SCC(=O)Nc2ccc3c(c2)OCO3)c2ccccc21 | -4 | 2 | -2 | 11
CC(=O)Nc1ccc(-n2c(C)ccc2-c2ccccc2)cc1 | 19 | 1 | -72 | -4
SMILES | SUMO HTRF inh | NTR1 agonist | ALR inh | Cardio protect
COc1cccc(Nc2c(F)c(F)c(F)c(F)c2C(=O)O)c1 | -1 | -2 | 99* | 6
COc1cccc(NC(=O)COC(=O)c2ccc3c(c2)OCCO3)c1 | . | . | . | 1
O=C(CSc1nc(=O)n2cc(Cl)ccc2n1)Nc1ccc2c(c1)OCCO2 | . | 0 | 99* | 2
CCCC(=O)Nc1ccccc1NC(=O)c1ccc(OCC)cc1 | -17 | 0 | -1 | -3
COc1cc(/C=C(\C#N)C(=O)Nc2cccc(C(=O)O)c2)ccc1OCc1ccc(C)cc1 | 20 | 8 | 5 | -10
COc1ccc(CN(C)C(=O)Cn2cnc(C(=O)Nc3ccc(C)c(C)c3)n2)cc1OC | . | 0 | . | -6
CC1=NN(c2ccccc2)C(=O)C1c1ccccc1 (stereo not given) | -14 | -1 | 94* | 1
CC(=O)c1cccc(NC(=O)Nc2ccc3c(c2)N(C)C(=O)CS3)c1 | 15 | 8 | 46 | 52*
CC(C)(C)NC(=O)/C(=C/c1ccco1)c1ccccc1 | 20 | -1 | 90* | 5
CCCNc1ncnc2c1cnn2C1CCCCO1 (stereo not given) | . | . | . | 2
Cc1cccc2nc(-c3cccnc3)c(NCCC(C)C)n12 | 19 | 4 | ? | -2
c1ccc(N2CCN(c3nc4ccccc4n4cnnc34)CC2)cc1 | 2 | 6 | 97* | 23
COc1ccc(/C=N/NC(=O)c2[nH]c3ccc(Cl)cc3c2-c2ccccc2)c(C(=O)O)c1OC | 26 | -1 | 98* | -4
CC(C)(C)c1nnc(NS(=O)(=O)c2cc(Cl)ccc2Cl)s1 | 20 | 0 | 5 | 0
Oc1cc(O)c2c(c1)O[C@H](c1ccc(O)c(O)c1)[C@@H](O)C2 | -22 | -1 | 95* | -1
CCCN1CCN(C(c2cc3cc(OCC)ccc3[nH]c2=O)c2nnnn2C2CCCCC2)CC1 (stereo not given) | 16 | -1 | -3 | 3
COc1ccc(CCn2c(=N)c(C(=O)NCCN3CCOCC3)cc3c(=O)n4cccc(C)c4nc32)cc1OC | -6 | 9 | -2 | 61*
Cc1ccc2[nH]cc(CCNC(=O)c3ccco3)c2c1 | -4 | 0 | 57 | -1
N#CC1=C(N)OC2=C(CCc3ccccc32)C1c1ccccc1Cl (stereo not given) | 24 | 17 | -14 | -6
CN(C)c1ccc(NC(=O)COC(=O)CCC(=O)c2ccc(F)cc2)cc1 | 10 | -1 | 97* | -6
COCC(=O)Nc1ccc(N(C)C)cc1 | -6 | 0 | . | -2
Cc1nc2ccccc2c2c(N)c3ccccc3n12 | 16 | 0 | ? | 66*
O=c1c(O)cccc2cc(O)c(O)c(O)c12 | ? | 4 | 100* | 16
CCOC(=O)c1c(C)[nH]c(C(=O)COC(=O)c2ccc(N3CCCC3=O)cc2)c1C | -3 | -1 | . | -9
O=C(N/C(=C/c1ccc(Br)cc1)C(=O)N1CCOCC1)c1cccs1 | 11 | 0 | -1 | 1
SMILES | SUMO HTRF inh | NTR1 agonist | ALR inh | Cardio protect
NC(=O)c1c(NC(=O)CSc2nnc(-c3ccco3)n2-c2ccccc2)sc2c1CCC2 | 49 | 7 | 97* | 12
Cc1ccc(C(=O)OCC(=O)Nc2sccc2C(N)=O)cc1NC(=O)c1ccco1 | 10 | 7 | 2 | 94*
CCC(Sc1ncnc2c1nnn2-c1ccc(F)cc1)C(=O)OC (stereo not given) | -22 | 1 | 96* | -15
Cc1[nH]c2ccccc2c1C(=O)CN1CCC(C(N)=O)(N2CCCCC2)CC1 | 15 | -1 | -6 | 14
N#C/C(=C\c1ccc(N2CCOCC2)c([N+](=O)[O-])c1)c1nc2ccccc2[nH]1 | 10 | 26 | 4 | 62*
CCN(CC)c1ccc(/C=N/NC(=S)NCc2ccco2)cc1 | -2 | 10 | 99* | -6
O=C(NCC(c1cccnc1)N1CCN(c2ccc(F)cc2)CC1)C1CCCCC1 (stereo not given) | 1 | 5 | 98* | 6
COc1cc(/C=N/NC(=O)c2c(-c3ccccc3)noc2C)ccc1O | -1 | 1 | 99* | 0
Cc1cc(Cl)ccc1C(=O)C1CCCN(C(=O)c2cc(C(C)C)no2)C1 (stereo not given) | -3 | 5 | 1 | -5
CCN(CC(=O)Nc1c(F)cccc1F)C(=O)CCSc1ccc(F)cc1 | . | -1 | -3 | -4
CCn1c(=O)c(C(=O)NCCN2CCCCC2)c(O)c2ccccc21 | 7 | -2 | -16 | -2
COc1ccc(NC2CCCN(C(=O)c3cc(CC(C)C)nc(N)n3)C2)cc1 (stereo not given) | -1 | -1 | 93* | -1
CN(C)c1ccc(/C=N/NC(=O)c2ccc3c(c2)OCO3)cc1 | 9 | 0 | 98* | -7
